Data as given in PubChem BioAssay (NCATS).
Values without a mark were called inactive. Inconclusive results are not listed. Active and inactive are the calls of the source. Unless noted, calls come from the whole dose curve; as a rule, active = well fitted curve in either direction with a large enough effect (not every such curve was filed as active); inconclusive = small, poorly fitted or top-dose-only effect, or another doubt; inactive = flat fitted curve, though single readings scatter.

Experiments:
[1] = AP1 Signaling Pathway (AID 357); conditions: ME-180 AP-1-bla reporter, EGF-induced, beta-lactamase ratio, 5 h; at 17.2 µM (top of the series) unless noted;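 note: ME-180 reporter cells stimulated with EGF at its EC50 level; % is set by controls: 0 for no effect and ±100 for the full control effect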
Method in brief: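 Modulation of EGF-driven AP-1 transcription was assessed with a beta-lactamase reporter in ME-180 cells. Compound and EC50 EGF were co-incubated 5 hours at 37 °C before 2.5-hour CCF4 loading at room temperature and dual-emission reading.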

[2] = NFAT Signaling Pathway (AID 444); conditions: Jurkat NFAT-bla M1, carbachol, beta-lactamase ratio, 5 h; at 17.2 µM (top of the series) unless noted;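 note: carbachol stimulus at about its EC50 of 1 µM final; % is set by controls: 0 for no effect and ±100 for the full control effect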
Method in brief: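 Jurkat cells with NFAT-driven β-lactamase reporter and co-expressed M1 receptor, stimulated with carbachol (final 1 uM, ~EC50), compound titration, 5 h at 37 °C. CCF4 loaded 1 h at RT; 460/530 nm ratio gave %activity and AC50.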

[3] = Stat Signaling Pathway (AID 446); conditions: ME-180 SIE beta-lactamase reporter, IL-6 stimulated, 5 h; at 17.2 µM (top of the series) unless noted;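 note: ME-180 cervical cancer cells given 40 pM IL-6 alongside compound; SIE-controlled beta-lactamase reporter measured as 460/530 nm FRET emission ratio; % is set by controls: 0 for no effect and ±100 for the full control effect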
Method in brief: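 Screening format detects activators and inhibitors alike: ME-180 SIE-bla cells stimulated at 40 pM IL-6 for 5 hrs with compound, then dual-emission beta-lactamase read at 405 nm excitation.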

[4] = target: Glucocorticoid receptor (Homo sapiens) (UniProt P04150); assay: GR-GFP Redistribution (AID 450;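 active = compounds whose dose series gives a full or clear partial fitted curve of increased nuclear translocation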; note: potency is the fitted concentration of half-maximal effect)
Sequence of Glucocorticoid receptor (Homo sapiens) (P04150 whole entry, looked up): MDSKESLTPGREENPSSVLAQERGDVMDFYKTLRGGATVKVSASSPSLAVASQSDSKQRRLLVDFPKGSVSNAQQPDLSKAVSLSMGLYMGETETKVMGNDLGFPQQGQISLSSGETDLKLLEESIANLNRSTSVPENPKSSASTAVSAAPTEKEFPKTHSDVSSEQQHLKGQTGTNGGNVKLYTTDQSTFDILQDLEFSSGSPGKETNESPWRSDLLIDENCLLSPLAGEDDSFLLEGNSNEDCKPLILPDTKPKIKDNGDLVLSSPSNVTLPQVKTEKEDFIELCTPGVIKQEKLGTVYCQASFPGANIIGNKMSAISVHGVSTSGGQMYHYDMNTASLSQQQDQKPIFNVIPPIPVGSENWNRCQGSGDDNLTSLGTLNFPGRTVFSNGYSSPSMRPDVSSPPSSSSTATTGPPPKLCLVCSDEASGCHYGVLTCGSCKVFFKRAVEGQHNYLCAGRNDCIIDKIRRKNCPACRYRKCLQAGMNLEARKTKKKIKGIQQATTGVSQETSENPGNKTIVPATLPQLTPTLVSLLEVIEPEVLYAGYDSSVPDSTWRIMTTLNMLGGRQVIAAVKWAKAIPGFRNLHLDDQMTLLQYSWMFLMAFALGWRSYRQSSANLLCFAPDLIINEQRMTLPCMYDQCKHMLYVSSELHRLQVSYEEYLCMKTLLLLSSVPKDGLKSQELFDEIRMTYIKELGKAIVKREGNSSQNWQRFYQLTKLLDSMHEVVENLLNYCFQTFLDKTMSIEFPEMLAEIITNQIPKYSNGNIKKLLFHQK

Compound | activity change, negative = inhibition [1] [%] | activity change, negative = inhibition [2] | activity, negative = inhibition [3] [%] | Potency [4] [µM]
CCN(CC)CCCC1(CN)OCCc2ccccc21 (stereo not given) | 19.8 | -16.2% | 8.19 | > 20.6
CC(C)N1CCc2c(sc(N)c2C#N)C1 | 5.12 | -22.4% | -5 | > 20.6
O/N=C/c1ccc(OCC(O)COc2ccc(/C=N/O)cc2)cc1 | -15.3 | -1.17% | 4.46 | > 20.6
CCOC(=O)c1ccc(NC(=O)Cn2nnc3ccccc32)cc1 | -12.4 | 12.9% | -15 | > 20.6
Cn1nnnc1SCC(=O)NCC(=O)c1ccccc1 | -2.72 | 2.64% | 0.0289 | > 20.6
Cc1cc(=O)oc(C)c1C(=O)N1CCN(C)CC1 | 5.91 | 17.3% | 5.89 | > 20.6
COc1ccc(CCNc2nc3c(c(=O)n(C)c(=O)n3C)n2C)cc1OC | -2.56 | 3.63% | -0.466 | > 20.6
Clc1ccc2[nH]c3c(NCCCN4CCOCC4)ncnc3c2c1 | 17 | -2.05% | -2.1 | > 20.6
CCOC(=O)CC(=O)CSc1[nH]c(=O)cc(C)c1C#N | 8.86 | 2.85% | 13.5 | > 20.6
Cc1[nH]c2ccc(F)cc2c(=O)c1SC(F)(F)C(F)C(F)(F)F (stereo not given) | -31.7 | 10.1% | -1.13 | > 20.6
O=C(CN1C2=NCCN2c2ccccc21)N1CCOCC1 | 5.86 | -2.85% | 8.05 | > 20.6
COc1ccccc1N1CCN(CCOc2c(OC)cccc2OC)CC1 | 12.4 | 12.8% | 2.04 | > 20.6
O=C(O)c1cc2cccc(S(=O)(=O)N3CCOCC3)c2cc1O | 7.94 | 0.851% | 6.34 | > 20.6
COc1cccc(C=NCCNC(=O)c2nonc2N)c1O | 0.441 | -9.52% | 7.79 | > 20.6
O=C(OCCCN1CCCC1)C1(c2ccccc2)CCCC1 | 14.4 | -82.8% (active) | 13.7 | > 20.6
O=c1oc2c(CN3CCCCC3)c(O)ccc2c2c1CCCCC2 | 2.02 | -25.5% | 9.48 | > 20.6
CCCCCc1nc2sc3c(c2c(=O)n1N)CCC3 | -5.09 | -10.1% | -13 | > 20.6
Clc1ccc(-n2ncc3c(N4CCCC4)ncnc32)cc1 | 3 | 6.28% | -0.254 | > 20.6
COCc1[nH]nc2c1C(c1ccccc1OC)C(C#N)=C(N)O2 (stereo not given) | -14.7 | -26.9% | -17.1 | > 20.6
CC(C)C1Cc2c(sc3c2c(=O)n(-c2ccccc2)c2nncn32)CO1 (stereo not given) | -6.58 | -10.2% | 5.31 | > 20.6
CCOC(=O)CSc1nc(-c2ccc3c(c2)OCO3)ccc1C#N | 7.89 | 18.5% | 4.79 | > 20.6
COCc1[nH]nc2c1C(c1ccnc3ccccc13)C(C#N)=C(N)O2 (stereo not given) | -7.4 | 17.7% | -1.49 | > 20.6
COc1cccc(C2C(C#N)=C(N)Oc3cc(C)[nH]c(=O)c32)c1OC (stereo not given) | -18.5 | 0.0621% | -3.84 | > 20.6
CCCSc1nc(C)c(CC(=O)OCC)c(=O)[nH]1 | -4.57 | -4.22% | -2.57 | > 20.6
Cc1cccc(NC(=O)c2cc(N3CCOCC3)nc3ccccc23)c1 | -7.76 | 28.7% | -0.239 | > 20.6
